The test system of assay [1] is DLD1. Briefly: cell viability (CellTiter-Glo) relative to plate median (fraction of plate median); higher = more viable cells. Conditions: 5 µM; treatment time 24 h; reporter: 7TFP. Summed up:
(§1)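 Luminescence, normalised well by well to the plate median, is tabulated as a mean of independent replicates. There were two replicates, run on colorectal cancer lines stably transduced with lentiviral TCF/Wnt firefly luciferase reporters and dosed with library compounds at a final 5 µM for 24 h. Readouts were firefly luciferase or CellTiterGlo on parallel plates.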
In general terms: Cellular ATP, detected with luciferase, serves as a proxy for viable cell number.

Assay [2] concerns HCT116. The description is as above. Conditions: 5 µM; treatment time 24 h; reporter: TCF4/Wnt. Summed up:
as §1

In assay [3] the test system is SW480. The assay is described as above. The conditions noted are these: 5 µM; treatment time 24 h; reporter: 7TFP. The essentials:
as §1

Assay [4] relates to DLD1. Put plainly: TCF/Wnt firefly luciferase reporter signal relative to plate median (fraction of plate median); higher = higher Wnt reporter signal. The conditions noted are these: 5 µM; treatment time 24 h; reporter: 7TFP. Summed up:
as §1

The test system of assay [5] is SW480. The assay is described as above. The conditions noted are these: 5 µM; treatment time 24 h; reporter: 7TFP. Summed up:
as §1

The values that follow come from the supplement of paper PMC6522484.

Structures are written as SMILES. ± gives the standard deviation of the averaged measurements.

Regarding `C[N+](C)(C)CC(=O)O`, the cell viability in assay [1] was 0.9965 ± 0.005; in assay [2], 0.98 ± 0.042; in assay [3] it was 0.926 ± 0.036. Besides, the results for the “TCF/Wnt firefly luciferase reporter signal” value in assay [4] and in assay [5] were 0.906 ± 0.1 and 0.9215 ± 0.0064, respectively.

Turning to `CCOc1nc2cccc(C(=O)OC(C)OC(=O)OC3CCCCC3)c2n1Cc1ccc(-c2ccccc2-c2nn[nH]n2)cc1` (stereo not given), the cell viability in assay [1] is 0.864 ± 0.052; in assay [2] it was 0.959 ± 0.042; in assay [3], 1.045 ± 0.0071. For the same compound, the “TCF/Wnt firefly luciferase reporter signal” value in assay [4] stood at 1.06 ± 0.2; in assay [5] it was 1.07 ± 0.064.

In the case of `CN1CCC[C@@H]1Cc1c[nH]c2ccc(CCS(=O)(=O)c3ccccc3)cc12`, the cell viability in assay [1] came to 0.943 ± 0.028; in assay [2], 1.05 ± 0.12; in assay [3] it was 0.956 ± 0.023. In addition, the figures for the “TCF/Wnt firefly luciferase reporter signal” value in assay [4] and in assay [5] were 0.945 ± 0.18 and 1.04 ± 0.063, respectively.

Regarding `CC1(C)O[C@@H]2C[C@H]3[C@@H]4CCC5=CC(=O)C=C[C@]5(C)[C@H]4[C@@H](O)C[C@]3(C)[C@]2(C(=O)CO)O1`, the cell viability is 0.999 ± 0.03 in assay [1], 1.06 ± 0.05 in assay [2] and 0.977 ± 0.033 in assay [3]. For the same compound, the “TCF/Wnt firefly luciferase reporter signal” value in assay [4] came out at 0.979 ± 0.086; in assay [5], 0.9755 ± 0.0078.

For `C=C1C2CCC3(C)C(c4ccoc4)OC(=O)CC13OC1CC(OC(C)=O)C(C)(C)C(CC(=O)OC)C12C` (stereo not drawn) [3beta-ACETOXYDEOXYANGOLENSIC ACID, METHYL ESTER], the cell viability amounted to 0.908 ± 0.14 in assay [1], 0.946 ± 0.033 in assay [2] and 0.995 ± 0.05 in assay [3]. Moreover, the “TCF/Wnt firefly luciferase reporter signal” value in assay [4] amounted to 0.966 ± 0.13; in assay [5], 0.8955 ± 0.0021.

With `COc1ccc(-c2cc(=O)c3ccccc3o2)cc1`, the cell viability in assay [1] is 1 ± 0.066; in assay [2], 0.983 ± 0.11; in assay [3] it was 1.03. In addition, the “TCF/Wnt firefly luciferase reporter signal” value in assay [4] came out at 1.28 ± 0.12; in assay [5], 1.13 ± 0.18.

As for `Cc1ccc(C(=O)Nc2ccc(S(=O)(=O)O)c3cc(S(=O)(=O)O)cc(S(=O)(=O)O)c23)cc1NC(=O)c1cccc(NC(=O)Nc2cccc(C(=O)Nc3cc(C(=O)Nc4ccc(S(=O)(=O)O)c5cc(S(=O)(=O)O)cc(S(=O)(=O)O)c45)ccc3C)c2)c1`, the figures for the cell viability in assay [1], in assay [2] and in assay [3] were 1.02 ± 0.068, 0.929 ± 0.13 and 1.04 ± 0.035, respectively. Further, the “TCF/Wnt firefly luciferase reporter signal” value in assay [4] was found to be 0.936 ± 0.018; in assay [5], 0.954 ± 0.11.

As to `CC1CC(OC(=O)C(O)c2ccccc2)CC(C)(C)N1C` (stereo not given), the cell viability in assay [1] is 1 ± 0.011; in assay [2], 1.05 ± 0.021; in assay [3] it was 1.02. Besides, the results for the “TCF/Wnt firefly luciferase reporter signal” value in assay [4] and in assay [5] were 1.05 ± 0.028 and 1.18 ± 0.057, respectively.

For the compound `CCOC(=O)n1ccn(C)c1=S`, the cell viability in assay [1] worked out at 0.985 ± 0.05; in assay [2] it was 1.12; in assay [3], 1.01 ± 0.035. Also, the “TCF/Wnt firefly luciferase reporter signal” value came to 0.9725 ± 0.0021 in assay [4] and 1.04 ± 0.014 in assay [5].

Turning to `COc1cc2c(cc1OC)Cc1cc(OC)c(OC)cc1Cc1cc(OC)c(OC)cc1C2`, the cell viability in assay [1] was 1.02 ± 0.055; in assay [2], 0.97 ± 0.16; in assay [3], 1.02 ± 0.033. The “TCF/Wnt firefly luciferase reporter signal” value was 1.1 ± 0.15 in assay [4] and 0.865 ± 0.045 in assay [5].

In the case of `C=CCNC1=C2C[C@@H](C)C[C@H](OC)[C@H](O)[C@@H](C)/C=C(\C)[C@H](OC(N)=O)[C@@H](OC)/C=C\C=C(/C)C(=O)NC(=CC1=O)C2=O`, the cell viability in assay [1] is 1.07 ± 0.014; in assay [2], 0.623 ± 0.023; in assay [3], 0.972 ± 0.04. Moreover, the “TCF/Wnt firefly luciferase reporter signal” value in assay [4] came to 0.878 ± 0.15; in assay [5], 0.731 ± 0.029.

With `CC(=O)[C@H]1CC[C@H]2[C@@H]3CC=C4C[C@@H](OC(=O)CCC(=O)O)CC[C@]4(C)[C@H]3CC[C@]12C`, the cell viability was determined as 1.02 ± 0.021 in assay [1], 1.01 ± 0.018 in assay [2] and 0.975 ± 0.033 in assay [3]. Besides, the “TCF/Wnt firefly luciferase reporter signal” value in assay [4] was found to be 0.97 ± 0.03; in assay [5], 1.1 ± 0.028.

`CCCc1nc(C)c2c(O)nc(-c3cc(S(=O)(=O)N4CCN(CC)CC4)ccc3OCC)nn12`: the cell viability in assay [1] came out at 0.948 ± 0.022; in assay [2] it was 1.02 ± 0.061; in assay [3], 0.9505 ± 0.005. The “TCF/Wnt firefly luciferase reporter signal” value came to 1.05 ± 0.021 in assay [4] and 1.07 ± 0.042 in assay [5].

For the compound `CN1CCCC(n2nc(Cc3ccc(Cl)cc3)c3ccccc3c2=O)CC1` (stereo not given), the values for the cell viability in assay [1], in assay [2] and in assay [3] were 1.01 ± 0.021, 1.015 ± 0.0071 and 1.045 ± 0.0071, respectively. Also, the “TCF/Wnt firefly luciferase reporter signal” value in assay [4] amounted to 1.17 ± 0.17; in assay [5] it was 1.06 ± 0.057.
